# Shown are actives, neighbours in structure and some others; about 4% of the full set was active somewhere.
# Mtb betalactam – beta-lactam sensitization of Mtb H37Rv | M. tuberculosis H37Rv growth with meropenem, percent inhibition | inhibition, % at 25 µM | 330,000 compounds, 0.27% hits; call rule not given here;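 also: growth measured after seven days incubation then overnight dye step; 0% = bacteria only wells and 100% = bacteria with antibiotic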
# MazF activator – activators of E. coli MazEF toxin-antitoxin RNase. activation, % at 20 µM. FAM/BHQ RNA-DNA oligo cleavage fluorescence, 5 h. 350,000 compounds, 0.32% hits; in the data active = activation above about 50%
# Target sequence (P0AE70 whole entry, looked up): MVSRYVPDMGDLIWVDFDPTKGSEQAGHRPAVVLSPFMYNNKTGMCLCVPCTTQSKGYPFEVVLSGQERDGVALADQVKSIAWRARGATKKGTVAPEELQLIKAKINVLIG
# GDH-TPI counter-1 – counter-screen for M. tuberculosis FBA inhibitors: GDH-TPI coupled enzymes; GDH-TPI coupled enzyme counterscreen, NADH absorbance; inhibition, % at 4.8 µM; 360,000 compounds, 1.2% hits;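 also: 0% = DMSO wells and 100% = wells lacking the enzyme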
# Mtb FBA inh – Mtb fructose-bisphosphate aldolase inhibition; inhibition, % at 1 µM; P9WQA3; 360,000 compounds, 2.3% hits; purified M. tuberculosis FBA, fluorescence read-out; in the data active = inhibition above about 27%;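 also: 0% = vehicle and 100% = reference inhibitor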
# CCHF vOTU inh – CCHFV vOTU protease inhibition; Pep-AMC fluorescence; inhibition, % at 11.5 µM; 370,000 compounds, 0.55% hits; AID 651958; also: 0% = vehicle wells with enzyme and 100% = no enzyme wells
# Mtb FBA inh conf – Mtb FBA inhibition, confirmed | inhibition, % at 1 µM | AID 651616 | purified M. tuberculosis FBA, fluorescence read-out | shares compounds with Mtb FBA inh | 5,600 compounds, 78% hits; in the data active = inhibition above about 27%;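 also: 0% = vehicle wells and 100% = reference inhibitor wells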
# GDH-TPI counter-2 – GDH-TPI inhibition counter-screen for FBA inhibitors; shares compounds with Mtb FBA inh; GDH-TPI coupled enzyme counterscreen, fluorescence; inhibition, % at 1 µM; 5,600 compounds, 81% hits; AID 652141; in the data active = inhibition above about 10%
# Active calls of the source: *; nt = no result shown. Rule as the data show it, unless noted: active = inhibition above about 30%; inactive = the rest.
SMILES,Mtb betalactam,MazF activator,GDH-TPI counter-1,Mtb FBA inh,CCHF vOTU inh,Mtb FBA inh conf,GDH-TPI counter-2
Cc1cc(C)c(C)c(S(=O)(=O)N2CCC(C(=O)NNC(=O)c3ccccc3O)CC2)c1C,-2,-4,4,39*,-2,133*,113*
Cc1cc(C)c2c(N)c(C(=O)NN3CC(=O)N(c4ccccc4)CC3=O)sc2n1,3,0,2,57*,-79,188*,129*
Cc1ccc(-c2cc(C(=O)N3CCc4ccccc4C3)[nH]n2)cc1C,0,-3,1,-1,4,nt,nt
COC(=O)C1=C(C)N(Cc2ccccc2C(F)(F)F)C(=NCc2ccc(OC)cc2)NC1c1ccccc1C(F)(F)F (stereo not given),nt,nt,nt,nt,1,nt,nt
CN1CC=C2C(C#N)=C(N)C(C#N)(C#N)C(c3ccsc3)C2C1 (stereo not given),8,-12,8,30*,-20,79*,65*
COc1ccc(C(=O)N/N=C(\c2ccccc2)c2ccccn2)cc1,98,8,17,49*,1,147*,116*
COC(=O)C1=C(C)N(Cc2ccc(C(F)(F)F)cc2)C(=NCc2ccccc2C(F)(F)F)NC1c1ccccc1C(F)(F)F (stereo not given),nt,nt,nt,nt,3,nt,nt
c1ccc(Nc2ccc(Nc3ccccc3)cc2)cc1,62,-14,4,-1,1,nt,nt
CC(OC(=O)c1cccnc1Cl)C(=O)Nc1ccc2c(c1)OCCO2 (stereo not given),4,6,-1,35*,-7,161*,130*
CCCCCCSc1cc(-c2nc3ccc(C)cn3c2NCCCC)ccc1OC,5,-2,18,28*,1,139*,107*
O=C1CCCN1CCCNCCCn1cnc2c(OCc3ccccc3)ncnc21,nt,8,-1,-2,-6,nt,nt
COc1ccccc1-c1cc2c(c3c1ccn3C)C1CCC2O1 (stereo not given),nt,nt,nt,73*,-13,127*,104*
Nc1c(S(=O)(=O)c2cccs2)c2nc3ccccc3nc2n1Cc1ccccc1,-1,7,18,54*,-18,0,-3
COc1cc(/C=N/Nc2nc3ccccc3[nH]2)cc(OC)c1O,3,4,23,-5,8,nt,nt
O=C(Nc1ccc2ccccc2c1)N1CCN(c2ncccc2C(F)(F)F)CC1,1,1,-3,37*,4,-9,-5
Cn1cccc1C(=O)N1CCN(S(=O)(=O)c2ccc(Cl)s2)CC1,nt,nt,nt,nt,-3,nt,nt
COc1ccc2[nH]c(C(=O)NCc3ccc4c(c3)OCO4)cc2c1,-3,10,11,39*,-16,5,-2
CC1(C)CC(=O)C2=C(C1)N(CCN1CCOCC1)C1=C(C(=O)CC(C)(C)C1)C2c1cccc(Cl)c1,-10,-7,14,30*,-66,3,2
CCCC(=O)Nc1ccccc1NC(=O)c1ccc(OC)cc1,-4,0,12,-4,-1,nt,nt
CCCC(=O)Nc1ccc(C(=O)Nc2ccc([N+](=O)[O-])cc2OC)cc1,1,4,9,-1,-2,nt,nt
CCOc1c2ccc(C(=O)NC3CCCc4ccccc43)cc2nn1C (stereo not given),3,4,5,59*,-52,30*,22*
CC1Cc2ccccc2N1C(=O)COC(=O)c1ccccc1NCCO (stereo not given),-13,4,16,109*,-82,80*,67*
CCOC(=O)NN1C(=O)c2ccccc2NC1c1ccccc1F (stereo not given),-2,-8,2,37*,-63,51*,32*
O=C(C(=O)N1CCC(CNC(=O)C2COc3ccccc3O2)CC1)c1cccs1 (stereo not given),nt,nt,nt,nt,-2,nt,nt
Cc1[nH]c2ccccc2c1CCN(Cc1cccs1)C(=O)Nc1cccc2c1OCO2,nt,nt,nt,nt,7,nt,nt
SMILES,Mtb betalactam,MazF activator,GDH-TPI counter-1,Mtb FBA inh,CCHF vOTU inh,Mtb FBA inh conf,GDH-TPI counter-2
Cc1ccc(C(=O)NCC(c2ccc(F)cc2)N2CCOCC2)cc1 (stereo not given),-8,0,-14,-2,-14,nt,nt
N#Cc1cccnc1N1CCC(C(N)=O)CC1,3,4,9,30*,-27,50*,38*
Fc1ccc(-c2cc(-c3nnc4sc(-c5cccs5)nn34)[nH]n2)cc1,nt,nt,nt,nt,-2,nt,nt
CCC[C@H](/C=C/C(=O)OC(C)(C)C)Sc1ccc(OC)cc1,nt,nt,nt,nt,9,nt,nt
COc1ccc(N2CCN(C(=O)C(=O)c3c(C)[nH]c4ccccc34)CC2)cc1,5,4,13,1,23,nt,nt
COC(=O)[C@]12C[C@H](CC(=O)NCC3CCCCC3)C(=O)N(Cc3ccc(Cl)cc3Cl)C1=C[C@H](COCc1ccccc1)O[C@@H]2C,nt,nt,nt,nt,15,nt,nt
CCOC(=O)/C(C#N)=C/c1c(N2CCN(CC)CC2)nc2c(C)cccn2c1=O,11,-22,10,3,8,nt,nt
O=C(c1ccccc1Cl)c1c(O)c2ccccc2oc1=O,6,2,10,-1,8,nt,nt
COc1ccc(C2=NN(Cc3ccccc3)C3C(=O)NC(=O)C23)cc1 (stereo not given),-13,-17,1,-6,13,nt,nt

# From PubChem
